In PubChem BioAssay (NCI):
About 83,000 compounds went through this panel and 20% of them were active in at least one assay; those are over-represented in the sample as a whole.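 The test compound was applied at a single concentration to cells in 96-well plates for 48 hours, and percent growth was recorded.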 Values without a mark were called inactive. Calls of active or inactive are those of the source. How the source made its calls: active means growth percent below 10; inactive means the rest.

How the values were obtained:
Assay in all cases: NCI-60 one-dose screen, 48 h (100 = growth as untreated, 0 = no growth, -100 = all killed)
Settings in all cases: 10 µM unless noted
HCT-15 colon = system: HCT-15 colon
HT29 colon = system: HT29 colon
SNB-75 CNS = system: SNB-75 CNS
SNB-19 CNS = system: SNB-19 CNS
U251 CNS = system: U251 CNS
PC-3 prostate = system: PC-3 prostate
SK-MEL-5 melanoma = system: SK-MEL-5 melanoma
UACC-62 melanoma = system: UACC-62 melanoma
LOX IMVI melanoma = system: LOX IMVI melanoma
SK-MEL-28 melanoma = system: SK-MEL-28 melanoma
SK-MEL-2 melanoma = system: SK-MEL-2 melanoma
EKVX NSCLC = system: EKVX NSCLC
SN12C renal = system: SN12C renal
UO-31 renal = system: UO-31 renal
TK-10 renal = system: TK-10 renal
ACHN renal = system: ACHN renal
A498 renal = system: A498 renal
CCRF-CEM leukemia = system: CCRF-CEM leukemia
MOLT-4 leukemia = system: MOLT-4 leukemia

SMILES	growth (HCT-15 colon)	growth (HT29 colon)	growth (SNB-75 CNS) [%]	growth (SNB-19 CNS) [%]	growth (U251 CNS) [%]	growth (PC-3 prostate) [%]	growth (SK-MEL-5 melanoma) [%]	growth (UACC-62 melanoma)	growth (LOX IMVI melanoma)	growth (SK-MEL-28 melanoma)	growth (SK-MEL-2 melanoma) [%]	growth (EKVX NSCLC) [%]	growth (SN12C renal) [%]	growth (UO-31 renal)	growth (TK-10 renal)	growth (ACHN renal)	growth (A498 renal) [%]	growth (CCRF-CEM leukemia)	growth (MOLT-4 leukemia)
CN1C(=O)C2(SCC(C(=O)NCC(=O)OC(C)(C)C)N2C(=O)C2CCCCC2)c2ccccc21 (centres undefined)	96.6%	87.6%	80.4	99.2	92	94.6	98.2	91.8%	94.9%	103%	86.9	96.6	99.2	84%	103%	99.8%	83.5	96.3%	92.6%
CCOc1cccc(Nc2nc(N)nc3[nH]c4ccc(O)cc4c23)c1	85.4%	93.3%	46.1	70.1	79.7	74.8	54.4	73.8%	36.7%	89.3%	90.2	27.8	54.1	36.4%	27.2%	40.8%	51	61.7%	53.9%
COc1ccc(-c2cnc(-c3ccc(F)cc3)[nH]2)cc1	53.2%	16.4%	98.6	98.5	33.3	73.7	101	82.2%	6.54% (active)	110%	113	90.7	99	84.5%	230%	105%	97.1	-48.2% (active)	54.7%
C=C1C(=O)O[C@H]2[C@H]1CC/C(COC(=O)c1ccc(Cl)nc1)=C\CC[C@@]1(C)O[C@@H]21	-14.6% (active)	-6.31% (active)	74.9	56	44.1	53.2	44.8	-25.6% (active)	-79.3% (active)	1.37% (active)	40.4	10.2	12.9	-39% (active)	-8.78% (active)	-20.6% (active)	87.2	-32.1% (active)	-28.6% (active)
COc1ccccc1S(=O)(=O)Nc1ccc2c3c(cc(-c4cnn(C5CC5)c4)nc13)C(=O)N2C	62.7%	44%	19.2	77.6	81.6	61.3	57.5	35.4%	47.5%	77%	78.6	56.1	76.7	34.9%	48.2%	68%	59.3	76.9%	56.3%
Cc1ccc(-c2cc(-c3nnc(SCC(=O)c4ccccc4)o3)c3ccccc3n2)cc1	96.3%	90.1%	57.1	101	98.3	95.5	95.3	90.8%	92.4%	96.6%	90.7	83.4	101	74.6%	61.8%	93.9%	77	100%	95.2%
COc1ccc(-c2cc(-c3nnc(SC/C(=N\O)c4ccccc4)n3-c3ccccc3)c3ccccc3n2)cc1	107%	99.5%	100	105	101	93.6	108	97.6%	95.7%	113%	95.2	103	105	75.3%	123%	106%	109	103%	98.4%
CCOC(=O)C1CSC(C)(C(=O)OCC)N1 (centres undefined)	101%	87.9%	100	107	106	95.1	101	105%	98.2%	107%	99.4	94.7	104	95.6%	91.9%	110%	118	103%	92.8%
COc1cc(/C=C/C(=O)c2c(C)[n+]([O-])c3ccccc3[n+]2[O-])ccc1O	93.5%	161%	162	111	90.8	90.6	81.6	110%	92.6%	117%	83.8	84.5	101	80.4%	55.9%	95.4%	101	124%	126%
COc1cc(/C=C\c2cc(/C=C\c3ccc(O)c(OC)c3)n(C(=O)CNc3ccccc3OC)n2)ccc1O	56.3%	109%	61.6	70.9	53.4	64.2	44.8	79.1%	40.2%	70%	61.2	91.6	75.4	46.4%	113%	45.3%	105	45.2%	58.6%
NS(=O)(=O)c1ccc(-n2nc(-c3ccc(Cl)cc3)ccc2=O)cc1	84.5%	104%	86	86.8	104	85.6	83.1	61.4%	95.8%	90.3%	86.1	99.7	109	91.7%	123%	101%	102	86.4%	96.4%
Cc1cc2nc(-c3c(N)ncc(C#N)c3-c3ccc(Cl)cc3)[nH]c2cc1C	67.2%	29.8%	56.6	84.7	18	53.5	71.9	57.8%	51.7%	57.6%	59.9	63.7	76.5	77.8%	41.5%	67.7%	44.1	54.5%	73.3%
COc1ccccc1S(=O)(=O)Nc1ccc2c3c(cc(-c4cnn(C)c4)nc13)C(=O)N2C	27.6%	18%	26.6	50	52	42.1	29.5	18.2%	10.4%	63.1%	46.9	40.2	52.2	23.7%	13%	37.5%	26.8	55.5%	44.7%
O=C(N/N=C1\SCC(=O)N1c1ccccc1)c1cc(-c2cc3ccccc3o2)nn1-c1ccccc1	106%	107%	101	104	103	86.9	101	134%	107%	110%	103	96.7	122	118%	112%	91%	103	-84.9% (active)	87%
O=C(c1cc(-c2ccc(Cl)cc2)nc2ccccc12)N1N=C(c2ccccc2)CC1c1cc(-c2ccccc2)nn1-c1ccccc1 (centres undefined)	56.7%	98.7%	69.2	77.1	63.8	71.3	78.7	79.2%	57%	73.3%	86.4	81.1	85.5	70.4%	131%	73%	92.5	65.1%	68.7%
C/C(=N/NC(=O)Cn1c2ccccc2c2ccncc21)c1cccs1	99.8%	89.5%	104	94.9	97.5	99.2	99.4	95.8%	104%	108%	96.6	103	104	94.5%	127%	103%	86.5	91.1%	83.1%
